Assay results: the supplement of paper PMC7380943
Structures can show the parent of a compound that is named as a salt.

tested on: CLZ3 (HCA2 human fibroblast dual HR-NHEJ reporter); assay: HR repair efficiency (tdTomato+ cells) relative to control (log10 fold); higher = more homologous recombination; conditions: 5 µM; doxycycline 0.5 ug/mL
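Also: compound given one day before doxycycline, which switches on I-SceI endonuclease expression to create double-strand breaks within the integrated reporter.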

| Compound | HR repair efficiency (log10) |
| --- | --- |
| O=C(O)C(O)c1ccccc1 (stereo not given) [Mandelic Acid] | 0.105 |
| COc1ccc2[nH]cc(CCNC(C)=O)c2c1 [Melatonin] | 0.227 |
| c1ccc([C@H]2CN3CCSC3=N2)cc1 [Levamisole hydrochloride] | -0.0158 |
| CC(=O)[C@H]1CC[C@H]2[C@@H]3CCC4=CC(=O)CC[C@]4(C)[C@H]3CC[C@]12C [Lutin] | 0.268 |
| COc1c(O)cc2c(c1O)[C@@H]1O[C@H](CO)[C@@H](O)[C@H](O)[C@H]1OC2=O [Bergenin] | -0.0334 |
| C=C(C)[C@@H]1CC[C@]2(C(=O)O[C@@H]3O[C@H](CO[C@@H]4O[C@H](CO)[C@@H](O[C@@H]5O[C@@H](C)[C@H](O)[C@@H](O)[C@H]5O)[C@H](O)[C@H]4O)[C@@H](O)[C@H](O)[C@H]3O)CC[C@]3(C)[C@H](CC[C@@H]4[C@@]5(C)CC[C@H](O[C@@H]6OC[C@H](O)[C@H](O)[C@H]6O[C@@H]6O[C@@H](C)[C@H](O)[C@@H](O)[C@H]6O)[C@@](C)(CO)[C@@H]5CC[C@]43C)[C@@H]12 [Anemoside B4] | 0.0526 |
| O=C(/C=C/c1ccc(O)c(O)c1)O[C@@H]1[C@H](O)C[C@@](O)(C(=O)O)C[C@H]1OC(=O)/C=C/c1ccc(O)c(O)c1 [Isochlorogenic acid B] | 0.105 |
| CC[C@H](/C=C/[C@@H](C)[C@H]1CC[C@H]2[C@@H]3CC=C4C[C@@H](O)CC[C@]4(C)[C@H]3CC[C@]12C)C(C)C [Stigmasterol] | -0.14 |
| O=c1ccc2ccccc2o1 [Coumarin] | 0.0819 |
| CC(C)(O)CC[C@@H](O)C(C)(O)[C@H]1CC[C@@]2(O)C3=CC(=O)[C@@H]4C[C@@H](O)[C@@H](O)C[C@]4(C)[C@H]3CC[C@]12C (stereo partly drawn) [Β-Hydroxyecdysone] | 0.056 |
| COC(=O)C1=CO[C@@H](O[C@@H]2O[C@H](CO)[C@@H](O)[C@H](O)[C@H]2O)[C@@H]2[C@H](C)O[C@@H](O)C[C@H]12 [Morroniside] | 0.186 |
| CC1(C)CCC2(CO)C(=C3C=CC4C5(C)CCC(OC6OC(COC7OC(CO)C(O)C(O)C7O)C(OC7OC(CO)C(O)C(O)C7O)C(O)C6O)C(C)(CO)C5CCC4(C)C3(C)CC2O)C1 (stereo not given) [Clinopodiside A] | 0.0428 |
| COC(=O)[C@H]1O[C@@H](Oc2cc3oc(-c4ccc(O)cc4)cc(=O)c3c(O)c2O)[C@H](O)[C@@H](O)[C@@H]1O [Scutellarin Methyl Ester] | -0.014 |
| C[C@@H]1CC[C@@]2(OC1)O[C@H]1C[C@H]3[C@@H]4CC[C@H]5C[C@@H](O)CC[C@]5(C)[C@H]4CC[C@]3(C)[C@H]1[C@@H]2C [Tigogenin] | 0.0468 |
| COc1ccc(-c2cc(=O)c3c(O)c(OC)c(O)c(OC)c3o2)cc1 [Nevadensin] | 0.0179 |
| C[C@H](CCC(=O)O)[C@H]1CC[C@H]2[C@@H]3C[C@H](O)[C@@H]4C[C@H](O)CC[C@]4(C)[C@H]3CC[C@]12C [Hyodesoxycholic acid] | -0.322 |
| C=C(CC[C@@H](C(=O)O)[C@H]1[C@H](O)C[C@@]2(C)C3=C(CC[C@]12C)[C@@]1(C)CC[C@H](OC(C)=O)C(C)(C)[C@@H]1CC3)C(C)C [Pachymic Acid] | 0.0591 |
| COc1cc2c(cc1OC)-c1cc3ccc4c(c3c[n+]1CC2)OCO4 [Epiberberine] | 0.05 |
| O=c1c(O)c(-c2ccc(O)c(O)c2)oc2cc(O)ccc12 [Fisetin] | -0.0214 |
| C[C@@H]1CC[C@@]2(OC1)O[C@H]1C[C@H]3[C@@H]4CC=C5C[C@@H](O)C[C@@H](O)[C@]5(C)[C@H]4CC[C@]3(C)[C@H]1[C@@H]2C [Ruscogenin] | 0.181 |
| O=C1CCC[C@@H]2[C@H]3CCC[N+]4([O-])CCC[C@@H](CN12)[C@@H]34 (stereo not given in full) [Oxymatrine] | -0.0643 |
| Cc1c(O)c(C)c2c(c1O)C(=O)C[C@@H](c1ccc(O)cc1)O2 [Farrerol] | 0.437 |
| O=C(/C=C/c1ccc(O)c(O)c1)OC[C@H]1O[C@@H](OCCc2ccc(O)c(O)c2)[C@H](O)[C@@H](O)[C@@H]1O [Calceolarioside B] | 0.193 |
| COc1cc(O)c2c(=O)c(O[C@@H]3O[C@H](CO)[C@@H](O)[C@H](O)[C@H]3O)c(-c3ccc(O[C@@H]4O[C@H](CO)[C@@H](O)[C@H](O)[C@H]4O)cc3)oc2c1 [Complanatoside] | -0.0658 |
| COc1cc(C[C@H](C)[C@H](C)Cc2ccc3c(c2)OCO3)ccc1O [Anwuligan] | 0.0747 |
| O=C1Nc2ccccc2/C1=C1/Nc2ccccc2C1=O [Indirubin] | -0.00679 |
| C=CCc1ccc(O)c(-c2cc(CC=C)ccc2O)c1 [Magnolol] | 0.105 |
| CC1(C)[C@@H](O[C@H]2O[C@H](C(=O)O)[C@@H](O)[C@H](O)[C@H]2O[C@@H]2O[C@H](C(=O)O)[C@@H](O)[C@H](O)[C@H]2O)CC[C@]2(C)[C@H]3C(=O)C=C4[C@@H]5C[C@@](C)(C(=O)O)CC[C@]5(C)CC[C@@]4(C)[C@]3(C)CC[C@@H]12 [Glycyrrhizic acid] | -0.0143 |
| C[C@@H]1O[C@@H](Oc2cc(O)c3c(=O)c(O[C@@H]4O[C@@H](C)[C@H](O)[C@@H](O)[C@H]4O)c(-c4ccc(O)cc4)oc3c2)[C@H](O)[C@H](O)[C@H]1O [Kaempferitrin] | 0.0294 |
| OC[C@H]1O[C@H](OC[C@H]2O[C@H](O[C@]3(CO)O[C@H](CO)[C@@H](O)[C@@H]3O)[C@H](O)[C@@H](O)[C@@H]2O)[C@H](O)[C@@H](O)[C@H]1O [Raffinose] | -0.00512 |
